Data taken from the supplement of paper PMC11732987, “Enantioselective OTUD7B fragment discovery through chemoproteomics screening and high-throughput optimisation” (Communications Chemistry, 2025).
Unmarked numbers belong to inactive results.

compound: ClCC(=O)NC1(CCCC1)C#N; test: log2 ratio of Biotin-Ahx-Ub-VS probe labelling (compound/DMSO); higher = less target engagement, active = hit call of the paper (q ≤ 0.05, log2 ratio ≤ -1); conditions: compound concentration: 50uM; treatment time: 3 h
Protocol: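 Round 2 competitive ABPP in HEK293T lysate. Compounds were tested at 50 and 200 µM for 3 h, followed by Biotin-Ahx-Ub-VS enrichment and diaPASEF LC-MS/MS. Values are the average log2 ratio (compound/DMSO) from an unpaired t-test (n=3 treated, n=26 DMSO).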

Sequence of UniProt P54578 (P54578 whole entry): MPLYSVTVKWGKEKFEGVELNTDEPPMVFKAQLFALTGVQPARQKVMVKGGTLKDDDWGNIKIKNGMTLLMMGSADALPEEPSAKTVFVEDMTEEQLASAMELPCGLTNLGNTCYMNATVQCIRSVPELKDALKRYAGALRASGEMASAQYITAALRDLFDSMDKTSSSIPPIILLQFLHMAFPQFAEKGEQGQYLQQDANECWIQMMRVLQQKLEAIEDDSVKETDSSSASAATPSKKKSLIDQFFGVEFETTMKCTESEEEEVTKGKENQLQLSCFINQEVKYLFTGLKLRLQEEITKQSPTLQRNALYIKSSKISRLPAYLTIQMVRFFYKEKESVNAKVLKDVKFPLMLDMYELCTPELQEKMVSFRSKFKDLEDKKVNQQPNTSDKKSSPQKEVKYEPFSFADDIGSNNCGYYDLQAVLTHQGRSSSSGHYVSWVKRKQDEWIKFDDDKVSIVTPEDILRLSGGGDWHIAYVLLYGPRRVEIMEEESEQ
Sequence of UniProt O00303 (O00303 whole entry): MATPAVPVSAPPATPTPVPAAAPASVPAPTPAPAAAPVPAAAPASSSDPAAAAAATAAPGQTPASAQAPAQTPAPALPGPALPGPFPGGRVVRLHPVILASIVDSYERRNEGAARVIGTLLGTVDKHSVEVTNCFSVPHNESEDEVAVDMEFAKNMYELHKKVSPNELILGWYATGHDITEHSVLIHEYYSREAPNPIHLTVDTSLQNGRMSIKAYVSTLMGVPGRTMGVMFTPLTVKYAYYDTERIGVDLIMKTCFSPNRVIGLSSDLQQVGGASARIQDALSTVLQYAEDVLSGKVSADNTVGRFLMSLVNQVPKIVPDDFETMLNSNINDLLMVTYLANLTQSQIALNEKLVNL
Sequence of UniProt Q9Y5T5 (Q9Y5T5 whole entry, looked up): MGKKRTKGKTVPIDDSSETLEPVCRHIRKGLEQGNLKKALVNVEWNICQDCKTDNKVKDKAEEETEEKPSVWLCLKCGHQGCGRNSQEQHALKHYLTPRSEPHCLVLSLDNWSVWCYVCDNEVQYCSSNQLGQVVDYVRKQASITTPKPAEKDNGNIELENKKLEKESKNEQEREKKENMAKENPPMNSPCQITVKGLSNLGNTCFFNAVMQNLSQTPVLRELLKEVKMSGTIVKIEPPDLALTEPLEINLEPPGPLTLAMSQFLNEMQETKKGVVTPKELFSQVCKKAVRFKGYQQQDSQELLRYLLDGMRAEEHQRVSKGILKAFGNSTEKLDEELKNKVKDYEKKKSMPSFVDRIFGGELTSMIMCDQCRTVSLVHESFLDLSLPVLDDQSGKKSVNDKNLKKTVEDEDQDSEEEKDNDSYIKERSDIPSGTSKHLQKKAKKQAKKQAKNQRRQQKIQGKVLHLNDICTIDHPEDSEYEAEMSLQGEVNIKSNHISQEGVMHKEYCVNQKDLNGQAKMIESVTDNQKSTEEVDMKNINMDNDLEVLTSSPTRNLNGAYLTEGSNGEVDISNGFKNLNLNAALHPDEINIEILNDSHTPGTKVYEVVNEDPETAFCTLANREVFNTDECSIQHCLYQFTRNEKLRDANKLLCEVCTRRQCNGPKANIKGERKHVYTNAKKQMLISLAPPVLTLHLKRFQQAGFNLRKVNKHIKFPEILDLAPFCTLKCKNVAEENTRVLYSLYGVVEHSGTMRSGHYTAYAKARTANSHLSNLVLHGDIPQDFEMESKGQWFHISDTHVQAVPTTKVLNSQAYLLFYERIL
Sequence of UniProt Q5T2D3 (Q5T2D3 whole entry): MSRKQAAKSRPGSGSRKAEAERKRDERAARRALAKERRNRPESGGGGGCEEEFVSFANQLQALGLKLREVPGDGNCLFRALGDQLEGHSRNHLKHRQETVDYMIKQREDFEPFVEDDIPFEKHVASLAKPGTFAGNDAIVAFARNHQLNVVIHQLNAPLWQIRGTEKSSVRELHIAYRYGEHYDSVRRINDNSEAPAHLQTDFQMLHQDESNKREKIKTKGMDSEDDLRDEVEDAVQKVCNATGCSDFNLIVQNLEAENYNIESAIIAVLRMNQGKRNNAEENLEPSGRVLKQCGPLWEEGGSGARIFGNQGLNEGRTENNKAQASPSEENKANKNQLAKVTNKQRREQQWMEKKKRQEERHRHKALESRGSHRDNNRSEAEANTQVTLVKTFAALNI
Sequence of UniProt Q9P275 (Q9P275 whole entry): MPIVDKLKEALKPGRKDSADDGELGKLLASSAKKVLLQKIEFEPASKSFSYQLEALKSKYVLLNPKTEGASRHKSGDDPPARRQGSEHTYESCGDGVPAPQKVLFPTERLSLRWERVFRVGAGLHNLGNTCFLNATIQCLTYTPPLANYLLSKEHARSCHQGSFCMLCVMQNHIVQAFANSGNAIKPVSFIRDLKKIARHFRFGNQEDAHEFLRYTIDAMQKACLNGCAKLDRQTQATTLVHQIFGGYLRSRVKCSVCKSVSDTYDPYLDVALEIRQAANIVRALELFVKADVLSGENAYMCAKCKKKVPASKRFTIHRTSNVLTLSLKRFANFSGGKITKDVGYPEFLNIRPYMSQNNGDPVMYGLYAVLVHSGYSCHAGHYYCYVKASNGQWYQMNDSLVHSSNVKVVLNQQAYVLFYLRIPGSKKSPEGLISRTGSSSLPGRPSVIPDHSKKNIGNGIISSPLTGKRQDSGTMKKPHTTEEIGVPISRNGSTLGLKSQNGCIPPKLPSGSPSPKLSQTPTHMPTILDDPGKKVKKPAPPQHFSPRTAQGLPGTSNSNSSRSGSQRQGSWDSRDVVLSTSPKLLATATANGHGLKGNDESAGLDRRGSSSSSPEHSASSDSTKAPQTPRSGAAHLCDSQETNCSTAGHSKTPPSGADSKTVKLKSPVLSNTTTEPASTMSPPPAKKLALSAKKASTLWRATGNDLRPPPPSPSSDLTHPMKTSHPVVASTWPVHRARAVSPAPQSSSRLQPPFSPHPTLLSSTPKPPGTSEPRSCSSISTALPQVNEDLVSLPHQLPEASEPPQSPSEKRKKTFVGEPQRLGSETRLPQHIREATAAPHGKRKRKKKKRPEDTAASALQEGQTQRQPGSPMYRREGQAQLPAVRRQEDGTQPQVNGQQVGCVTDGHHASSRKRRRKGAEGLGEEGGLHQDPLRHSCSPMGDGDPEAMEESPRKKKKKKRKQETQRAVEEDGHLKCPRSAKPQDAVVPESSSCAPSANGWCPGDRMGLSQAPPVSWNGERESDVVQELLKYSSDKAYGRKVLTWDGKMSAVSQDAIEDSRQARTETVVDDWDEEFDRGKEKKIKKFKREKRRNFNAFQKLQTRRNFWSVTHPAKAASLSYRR
Sequence of UniProt P09936 (P09936 whole entry, looked up): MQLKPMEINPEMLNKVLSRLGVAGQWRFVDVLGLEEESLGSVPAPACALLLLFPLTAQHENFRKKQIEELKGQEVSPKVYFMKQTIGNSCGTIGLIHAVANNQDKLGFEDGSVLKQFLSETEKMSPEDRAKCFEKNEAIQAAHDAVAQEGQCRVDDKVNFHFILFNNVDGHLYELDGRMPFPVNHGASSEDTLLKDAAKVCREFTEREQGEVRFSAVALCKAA
Sequence of UniProt O00487 (O00487 whole entry): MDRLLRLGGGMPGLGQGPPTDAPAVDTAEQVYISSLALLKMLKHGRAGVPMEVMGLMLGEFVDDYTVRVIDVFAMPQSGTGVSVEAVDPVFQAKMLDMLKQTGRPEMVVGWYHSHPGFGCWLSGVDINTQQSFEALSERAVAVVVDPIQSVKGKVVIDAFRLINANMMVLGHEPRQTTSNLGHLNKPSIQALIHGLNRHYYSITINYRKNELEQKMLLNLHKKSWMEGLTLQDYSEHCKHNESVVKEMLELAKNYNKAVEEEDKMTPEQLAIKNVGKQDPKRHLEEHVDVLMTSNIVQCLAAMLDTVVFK
Sequence of UniProt Q9UHP3 (Q9UHP3 whole entry): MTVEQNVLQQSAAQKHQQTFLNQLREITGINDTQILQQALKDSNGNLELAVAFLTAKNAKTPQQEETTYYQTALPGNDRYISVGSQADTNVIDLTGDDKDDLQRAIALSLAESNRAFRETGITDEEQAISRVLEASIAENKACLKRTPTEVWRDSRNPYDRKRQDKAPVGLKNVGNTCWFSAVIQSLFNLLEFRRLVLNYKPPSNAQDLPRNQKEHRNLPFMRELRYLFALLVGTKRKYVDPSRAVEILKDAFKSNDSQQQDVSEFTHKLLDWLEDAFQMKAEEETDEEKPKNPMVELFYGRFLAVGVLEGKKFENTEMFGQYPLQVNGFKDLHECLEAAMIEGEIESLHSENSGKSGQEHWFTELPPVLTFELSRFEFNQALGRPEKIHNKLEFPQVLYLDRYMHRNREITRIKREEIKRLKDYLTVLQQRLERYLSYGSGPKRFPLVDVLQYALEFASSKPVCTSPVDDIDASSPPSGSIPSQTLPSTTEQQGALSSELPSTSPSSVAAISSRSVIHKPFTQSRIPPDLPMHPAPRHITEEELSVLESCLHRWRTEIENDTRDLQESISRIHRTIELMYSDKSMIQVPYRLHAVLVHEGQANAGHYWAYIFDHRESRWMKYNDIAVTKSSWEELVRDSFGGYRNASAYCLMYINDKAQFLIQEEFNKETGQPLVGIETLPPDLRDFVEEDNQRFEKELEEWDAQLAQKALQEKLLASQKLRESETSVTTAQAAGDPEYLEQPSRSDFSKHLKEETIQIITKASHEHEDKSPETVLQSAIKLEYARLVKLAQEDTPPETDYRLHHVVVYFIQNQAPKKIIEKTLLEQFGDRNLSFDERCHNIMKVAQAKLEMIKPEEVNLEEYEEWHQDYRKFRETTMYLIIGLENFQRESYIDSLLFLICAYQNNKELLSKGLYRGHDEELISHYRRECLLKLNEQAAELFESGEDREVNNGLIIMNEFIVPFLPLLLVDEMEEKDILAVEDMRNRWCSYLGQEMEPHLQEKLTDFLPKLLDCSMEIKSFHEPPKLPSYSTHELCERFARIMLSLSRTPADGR

Target | log2 ratio of Biotin-Ahx-Ub-VS probe labelling
UCHL1 (UniProt P09936) | -0.205
USP15 (UniProt Q9Y4E8) | -0.194
USP5 (UniProt P45974) | -0.165
UniProt Q8TE49 | -0.765
EIF3F (UniProt O00303) | 0.000219
USP36 (UniProt Q9P275) | -0.292
USP48 (UniProt Q86UV5) | -0.156
USP39 (UniProt Q53GS9) | 0.213
USP24 (UniProt Q9UPU5) | -0.0634
USP9X (UniProt Q93008) | -0.227
USP8 (UniProt P40818) | -0.191
ATXN3 (UniProt P54252) | -0.261
UniProt Q5T2D3 | -0.0676
USP38 (UniProt Q8NB14) | -0.219
USP10 (UniProt Q14694) | -0.0318
USP25 (UniProt Q9UHP3) | -0.312
PRPF8 (UniProt Q6P2Q9) | -0.0469
UniProt O00487 | 0.252
USP14 (UniProt P54578) | 0.0754
USP16 (UniProt Q9Y5T5) | -0.176

same assay, conditions: compound concentration: 200uM; treatment time: 3 h

Target | log2 ratio of Biotin-Ahx-Ub-VS probe labelling
UCHL1 (UniProt P09936) | -0.155
USP15 (UniProt Q9Y4E8) | -0.0271
USP5 (UniProt P45974) | -0.145
UniProt Q8TE49 | -1.08 (active)
EIF3F (UniProt O00303) | 0.192
USP36 (UniProt Q9P275) | -0.22
USP48 (UniProt Q86UV5) | -0.0443
USP39 (UniProt Q53GS9) | -0.0479
USP24 (UniProt Q9UPU5) | -0.175
USP9X (UniProt Q93008) | -0.123
USP8 (UniProt P40818) | -0.0614
ATXN3 (UniProt P54252) | 0.039
UniProt Q5T2D3 | -0.0477
USP38 (UniProt Q8NB14) | -0.177
USP10 (UniProt Q14694) | -0.0398
USP25 (UniProt Q9UHP3) | -1.01 (active)
PRPF8 (UniProt Q6P2Q9) | -0.0301
UniProt O00487 | 0.0206
USP14 (UniProt P54578) | 0.244
USP16 (UniProt Q9Y5T5) | -0.253
